IL1B secr inh: qHTS for Inhibitors of Inflammasome Signaling: IL-1-beta AlphaLISA Primary Screen; activity change, % at 57.5 µM; hit rate 4.7% among 360,000; THP-1 LPS/ATP IL-1B secretion, AlphaLISA, 16 h; active compounds read low; AID 743279, 2014; in the data active means activity change below about -50%; inconclusive means mostly about -30% to -49%
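Secreted IL-1B measured by AlphaLISA bead assay after 16 h compound exposure of THP-1 cells; compounds (final up to 57.5 uM) added 1 h before LPS (250 ng/mL) and ATP (1.25 mM) stimulation; lower signal means less secretion.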
DT40 TDP1 CPT: qHTS for Inhibitors of human tyrosyl-DNA phosphodiesterase 1 (TDP1): qHTS in cells in presence of CPT; Potency, µM (top dose mostly 46.2 µM), for inactives: top-dose activity change, negative = growth inhibition, actives largely listed as inhibitors; chicken DT40 Tdp1-/-;hTDP1 cells + 20 nM CPT, ATP luminescence, 48 h; hit rate 12% among 420,000; further: potency means the concentration at half of the fitted maximal effect; nearly all actives have a fitted effect of over 55% in size
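Cell growth measured by CellTiter-Glo luminescence after a minimum 48 h, 37 C compound exposure with 20 nM CPT in Tdp1-knockout DT40 cells stably expressing hTDP1, seeded 400/well; qHTS titration format.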
HT1080 IDH1KD tx: qHTS for induction of synthetic lethality in tumor cells producing 2HG: qHTS for the HT-1080-IDH1KD cell line. HT-1080 IDH1 knockdown viability, ATP luminescence, 48 h. Potency, µM (titrated, usually from 46.1 µM), for inactives: at the top dose activity, negative = toxicity, usual class: cytotoxic. hit rate 2% among 360,000;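 further: potency means the concentration at half of the fitted maximal effect; 0% = DMSO wells and -100% = cell-free medium wells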
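CellTiter-Glo luminescence after 48 h compound exposure at 37 degrees C of IDH1-knockdown HT-1080 cells in 5% FBS RPMI. %Activity scaled between DMSO wells and cell-free media wells, with curves fitted and assigned curve classes.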
HT1080-NT tox: qHTS for induction of synthetic lethality in tumor cells producing 2HG: qHTS for the HT-1080-NT fibrosarcoma cell line. HT-1080-NT fibrosarcoma viability, CellTiter-Glo ATP luminescence, 48 h. Potency, µM (titrated, usually from 46.1 µM), for inactives: top-dose activity, negative = less viability, actives largely listed as cytotoxic. hit rate 1.6% among 360,000. AID 686970, 2013;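 further: NT is the 2HG producing partner of a matched IDH1 knockdown line; potency means the concentration at half of the fitted maximal effect; 0% = DMSO-treated cells and -100% = media-only wells without cells; nearly all actives have a fitted effect of over 55% in size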
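HT-1080-NT; 750 cells/well; 5% FBS RPMI; 48 h compound, 37 degrees C; CellTiter-Glo luminescence; curve fitting and curve-class assignment.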
DT40 TDP1 no CPT: qHTS for Inhibitors of human tyrosyl-DNA phosphodiesterase 1 (TDP1): qHTS in cells in absence of CPT | hit rate 15% among 420,000 | DT40 Tdp1-/- hTDP1 cells, no CPT, ATP luminescence, 48 h | Potency, µM (doses to about 46.2 µM), for the others: top-dose activity change, negative = growth inhibition, hits mostly inhibitors | AID 686978, 2013; further: potency means the concentration at half of the fitted maximal effect; nearly all actives have a fitted effect of over 55% in size
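A cellular qHTS used chicken DT40 cells lacking endogenous Tdp1 but carrying stably transfected human TDP1. Compounds were applied without camptothecin, and cell growth kinetics were judged by ATP-dependent luminescence after ≥48 hr.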
* marks the source's active call; other numbers are inactive results; i = inactive; ? = inconclusive; / = no result given; ! = a repeat was not active. This is a sample that favours compounds with a hit; in the whole collection about 19% have one here. Unless noted, the call rests on the fitted dose curve; in most records, active means well fitted curve in the direction sought with a large enough effect; inconclusive means small, poorly fitted or top-dose-only effect, or another doubt; inactive means no such curve, though single readings can be large; an effect the other way counts as inactive or inconclusive. Unless noted, on the % scale 0 is the no-effect control and ±100 the full control effect.

SMILES	IL1B secr inh	DT40 TDP1 CPT	HT1080 IDH1KD tx	HT1080-NT tox	DT40 TDP1 no CPT
COC(=O)COc1ccc(/C=N/NC(=O)c2ccc(N(Cc3ccccc3)S(C)(=O)=O)cc2)cc1	-95*	-25%	-13%	5%	-29%
CC1(C)CC(=O)/C(=C(/O)CCCN2C(=O)c3ccccc3C2=O)C(=NC(C)(C)C)C1	5	0%	-2%	-3%	-23%
CCCCNC(=S)NNC(=O)c1csc(C)c1C	0	?	0%	1%	?
CCOc1ccc2nc(N(CCN(CC)CC)C(=O)c3cccc([N+](=O)[O-])c3)sc2c1	-7	-2%	-2%	0%	?
O=C(C1CCC(=O)N(C2CCCC2)C1)N1CCN(Cc2cccc(F)c2)CC1 (stereo not drawn)	-10	-13%	2%	6%	6%
O=[N+]([O-])c1cc([N+](=O)[O-])c2c(=Nc3ccccc3)n(-c3ccccc3)n(O)c2c1	-25	3.3µM*	?	?	10µM*
O=C(Nc1ccccc1-c1nc2ccccc2s1)c1ccc(F)cc1	/	-1%	/	/	-11%
Brc1ccc2ncnc(NCc3ccco3)c2c1	-9	21µM*	-17%	-7%	18µM*
Cc1oc2ccc(O)cc2c1C(=O)c1ccc([N+](=O)[O-])cc1	?	21µM*	2%	5%	13µM*
Cc1cccc(N2CCN(C(=O)CCS(=O)(=O)c3ccc4c(c3)NC(=O)CO4)CC2)c1C	-11	?	-4%	-11%	?
CC(=O)c1ccc(S(=O)(=O)N2CCN(c3nc(-c4cccs4)nc4ccccc34)CC2)cc1	/	-30%	/	/	?
CCOC(=O)c1cc(S(=O)(=O)N2CCN(C(=O)OCC)CC2)cn1C	0	-30%	13%	5%	?
Cc1ccc(C(NC(=O)Nc2ccccn2)C(Cl)(Cl)Cl)cc1F (stereo not drawn)	56	?	13%	6%	21µM*
CSc1ccc(CN(C)C(=O)COc2ccc(C(=O)c3ccccc3)cc2)cc1	23	?	12µM*	?	15µM*
Cc1ccc(OCC(=O)N2CCN(c3nnc(-c4ccc(C)cc4)c4ccccc34)CC2)cc1	-87*	16µM*	?	14µM*	23µM*
COc1ccc(CC(=O)O/N=C(\N)c2ccncc2)cc1OC	4	-29%	2%	-6%	?
COC(=O)[C@]1(Sc2ccc(OC)cc2)CC(=O)N[C@@H]1c1ccccc1	39	?	-1%	7%	18µM*
Cc1ccccc1OCC(=O)N1CCCCCCC1	-6	?	2%	6%	-27%
C=C(C)Cn1c(NCCC)nc2c1c(=O)n(C)c(=O)n2C	30	?	0%	-2%	?
O=C(NC(=S)N1CCc2ccccc21)c1ccc(Br)o1	0	2.9µM*	-23%	-4%	5.2µM*
O=c1[nH]c2c(s1)C(c1ccco1)C1C3CCC(C3)C1S2 (stereo not drawn)	42	-12%	-6%	-6%	-25%
CCN(CC)S(=O)(=O)c1cccc(NC(=O)COC(=O)CCC(=O)c2ccc(F)cc2)c1	15	-13%	15%	8%	-15%
COc1ccc(NS(=O)(=O)c2ccc3[nH]c4c(c3c2)CCCC4)cc1OC	/	13µM*	/	/	15µM*
CC(C)(C)OC(=O)C[C@@H]1C/C=C\C[C@@H](CC(=O)N(CCO)Cc2ccccc2)C(=O)N[C@H](C(C)(C)C)COC1=O	14	21µM*	7%	12%	?
CC1CCc2nc(NC(=O)Cc3ccc(Cl)cc3)sc2C1 (stereo not drawn)	/	?	/	/	18µM*
SMILES	IL1B secr inh	DT40 TDP1 CPT	HT1080 IDH1KD tx	HT1080-NT tox	DT40 TDP1 no CPT
CCNC(=O)NC(=O)COC(=O)CCc1nc(=O)c2ccccc2n1C	0	-9%	2%	0%	-1%
Cc1ccc(C)c(N2CCN(c3ccc(N4C(=O)COCC4=O)cc3[N+](=O)[O-])CC2)c1	27	0%	10%	15%	-8%
COc1ccc(NS(=O)(=O)c2cccc(C(=O)N3CCCC3)c2)cc1	11	-17%	-6%	0%	2%
CNc1ccc(C(=O)OCC(=O)NC(=O)NC2CCCC2)cc1[N+](=O)[O-]	-7	-23%	1%	5%	8%
COc1ccc(/C=C/C(=O)N2CCC(c3nc4ccccc4o3)CC2)cc1OC	/	?	/	/	16µM*
CC(C)C(NC(=O)c1ccccc1F)C(=O)NCCCn1ccnc1 (stereo not drawn)	-1	-3%	0%	15%	-3%
COc1ccc(OC)c(S(=O)(=O)NC(=O)C2(C)CCN2C(=O)C2(c3ccc(Cl)cc3)CC2)c1 (stereo not drawn)	7	-5%	18%	3%	-3%
O=S(=O)(c1ccc2nc(Nc3ccccc3)ccc2c1)N1CCCCC1	-67*	?	26µM*	?	16µM*
CCCc1nc2c3ccccc3ccn2c1Cc1cccc(Cl)c1	33	?	?	26µM*	?
CC(=O)Nc1sc(C)c(C)c1C(=O)OCC(=O)N(Cc1ccccc1)C(C)C	21	?	3%	1%	-28%
Cc1n[nH]c(C)c1S(=O)(=O)N1CCN(C2CCCCC2)CC1	4	-12%	0%	13%	-9%
C(=N\N(c1ccccc1)c1ccccc1)/c1ccccn1	-5	-13%	-5%	0%	29µM*
CCOC(=O)c1c(C)[nH]c(C)c1S(=O)(=O)N(C)CC(=O)N1CCN(c2cccc(C)c2C)CC1	/	18µM*	/	/	?
Cc1ccc(CN2CCC(=O)N2)cc1	0	4%	-11%	-23%	?
CCOC(=O)CC1COCCN1C(=O)c1cc(COc2ccccc2SC)on1 (stereo not drawn)	20	-15%	-1%	1%	?
CC(=O)CCc1oc2c([N+](=O)[O-])cccc2c1-c1ccc(C)o1	0	?	-11%	-14%	?
C[C@]12CCC3C(CC[C@H]4CCCC[C@]34C)C1CC[C@@]2(O)CNCCO (stereo partly drawn)	2	13µM*	-6%	?	?

Compound activity: PubChem BioAssay, National Center for Advancing Translational Sciences (NCATS)
